The text below walks through data of PubChem BioAssay (EPA / NIEHS).

Each structure is given as a SMILES string. Calls of active or inactive are those of the source. Rule for the calls: active = hit-call score of the fitted dose curve at least 0.9, where 1 is the maximum; inactive = score below 0.9.

What all share (conditions): mRNA level, 48 h; actives raise or lower the signal
Read-out in one assay: CYP2C9 (gene 1559)
As to the kind of experiment: LTEA_HepaRG_CYP2C9: Life Technologies and Expression Analysis (LTEA) Assay for CYP2C9 using HepaRG (AID 2283484). In a few lines:
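Eight-point concentration-response (highest 100 uM, half-log dilutions) in HepaRG cells for 48 h; CYP2C9 expression by qRT-PCR normalized to ACTB, GAPDH, POLR2A. Bidirectional fit, DMSO baseline.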

Read-out in a further assay: CYP2E1 (gene 1571)
Briefly: LTEA_HepaRG_CYP2E1: Life Technologies and Expression Analysis (LTEA) Assay for CYP2E1 using HepaRG (AID 2283485). The gist of the method:
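Assay uses 48 h exposure of HepaRG hepatic cells, eight concentrations to 100 uM. Expression of CYP2E1 is quantified by TaqMan qRT-PCR with ACTB, GAPDH and POLR2A normalization; curves fitted in both directions relative to vehicle.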

Read-out in another assay: CYP4A11 (gene 1579)
Briefly: LTEA_HepaRG_CYP4A11: Life Technologies and Expression Analysis (LTEA) Assay for CYP4A11 using HepaRG (AID 2283486). In a few lines:
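CYP4A11 transcript levels were quantified by TaqMan qRT-PCR after HepaRG human liver cells were treated for 48 hours with test chemicals (top 100 uM, half-log dilutions, 0.5% DMSO). Gain or loss of signal was fitted relative to DMSO.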

Read-out in assay [1]: Cytochrome P450 3A4 (Homo sapiens) (UniProt P08684)
As to the kind of experiment: LTEA_HepaRG_CYP3A4: Life Technologies and Expression Analysis (LTEA) Assay for CYP3A4 using HepaRG (AID 2283487). In a few lines: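 CYP3A4 transcript measured by TaqMan qRT-PCR and normalized to three housekeeping genes after 48 h chemical exposure of human HepaRG cells. Top concentration 100 uM, half-log steps, 0.5% DMSO vehicle; gain or loss fitted against DMSO baseline.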

Read-out in assay [2]: DNA damage-inducible transcript 3 (DDIT3), DDIT3 (gene 1649)
As to the kind of experiment: LTEA_HepaRG_DDIT3: Life Technologies and Expression Analysis (LTEA) Assay for DNA damage-inducible transcript 3 (DDIT3) using HepaRG (AID 2283488). The gist of the method: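 Eight-point concentration-response (100 uM highest, half-log dilutions) in HepaRG, 48 h, duplicate wells. Endpoint: qRT-PCR mRNA, normalized (ACTB, GAPDH, POLR2A), bidirectional fitting with DMSO as baseline.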

Read-out in assay [3]: Pro-epidermal growth factor (Homo sapiens) (UniProt P01133)
Briefly: LTEA_HepaRG_EGF: Life Technologies and Expression Analysis (LTEA) Assay for Epidermal growth factor (EGF) using HepaRG (AID 2283489). In a few lines:
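qRT-PCR readout of EGF transcript after 48 h chemical exposure of HepaRG cells; eight concentrations from 100 uM down in half-log steps, duplicate wells, 0.5% DMSO vehicle. Bidirectional curve fitting against DMSO baseline.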

Read-out in assay [4]: Early growth response protein 1 (EGR1) transcription factor, EGR1 (gene 1958)
Briefly: LTEA_HepaRG_EGR1: Life Technologies and Expression Analysis (LTEA) Assay for Early growth response protein 1 (EGR1) transcription factor using HepaRG (AID 2283490). The gist of the method: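 EGR1 expression change in human HepaRG after 48 h chemical exposure, assessed by housekeeping-normalized qRT-PCR; concentration-response up to 100 uM, fitted in both directions against DMSO controls.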

Read-out in assay [5]: Ezrin (EZR), EZR (gene 7430)
Briefly: LTEA_HepaRG_EZR: Life Technologies and Expression Analysis (LTEA) Assay for Ezrin (EZR) using HepaRG (AID 2283491). In a few lines: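 HepaRG, 48 h chemical exposure, 8-pt half-log series from 100 uM, 0.5% DMSO vehicle, duplicates. Read-out: EZR mRNA by TaqMan qRT-PCR (Fluidigm array), housekeeping-normalized; bidirectional curve fit vs DMSO baseline.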

Read-out in a further assay: CYP3A5 (gene 1577)
As to the kind of experiment: LTEA_HepaRG_CYP3A5: Life Technologies and Expression Analysis (LTEA) Assay for CYP3A5 using HepaRG (AID 2283493). The gist of the method: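 Readout was CYP3A5 mRNA by qRT-PCR. HepaRG cultures were exposed for 48 h in serum-free induction medium to chemicals at up to 100 uM, and responses were fitted in both directions relative to DMSO vehicle.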

Read-out in assay [6]: Fatty Acid-Binding Protein 1 (FABP1), FABP1 (gene 2168)
As to the kind of experiment: LTEA_HepaRG_FABP1: Life Technologies and Expression Analysis (LTEA) Assay for Fatty Acid-Binding Protein 1 (FABP1) using HepaRG (AID 2283494). In a few lines:
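Values reflect bidirectional concentration-response fitting of FABP1 mRNA change against 0.5% DMSO controls. Human HepaRG cultures received eight half-log doses (top 100 uM) for 48 h; expression quantified by TaqMan qRT-PCR with housekeeping-gene normalization.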

Read-out in assay [7]: Cytochrome P450 4A22 (Homo sapiens) (UniProt Q5TCH4)
As to the kind of experiment: LTEA_HepaRG_CYP4A22: Life Technologies and Expression Analysis (LTEA) Assay for Cytochrome P450 4A22 (CYP4A22) using HepaRG (AID 2283495). In a few lines:
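HepaRG, 48 h post-plating -> serum-free induction medium; dosed 48 h, duplicate, 8 conc. (100 uM top, half-log), 0.5% DMSO. Readout: CYP4A22 mRNA by qRT-PCR, ACTB/GAPDH/POLR2A normalization; gain/loss fit relative to DMSO.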

Read-out in assay [8]: Cytochrome P450 7A1 (Homo sapiens) (UniProt P22680)
As to the kind of experiment: LTEA_HepaRG_CYP7A1: Life Technologies and Expression Analysis (LTEA) Assay for Cytochrome P450 7A1 (CYP7A1) using HepaRG (AID 2283496). The gist of the method:
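Using 0.5% DMSO as vehicle and baseline, chemicals were tested in duplicate over an 8-point range from 100 uM on HepaRG cells for 48 h; qRT-PCR signals were normalised to ACTB, GAPDH and POLR2A.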

Read-out in assay [9]: Glutathione S-Transferase (GSTA2), GSTA2 (gene 2939)
Briefly: LTEA_HepaRG_GSTA2: Life Technologies and Expression Analysis (LTEA) Assay for Glutathione S-Transferase (GSTA2) using HepaRG (AID 2283497). The gist of the method: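 Oxidative-stress marker GSTA2 is quantified by TaqMan qRT-PCR in HepaRG cultures treated 48 h across an eight-point range to 100 uM. Expression is normalized to endogenous controls and compared with 0.5% DMSO vehicle.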

Read-out in assay [10]: Glutamate-cysteine ligase catalytic (GCLC), GCLC (gene 2729)
As to the kind of experiment: LTEA_HepaRG_GCLC: Life Technologies and Expression Analysis (LTEA) Assay for Glutamate-cysteine ligase catalytic (GCLC) using HepaRG (AID 2283498). In a few lines:
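Oxidative-stress marker GCLC is measured as mRNA change in human HepaRG liver cells after 48 h chemical treatment in 0.5% DMSO, eight concentrations from 100 uM. Activity is fitted bidirectionally against vehicle.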

Read-out in assay [11]: growth arrest and DNA damage 45 (GADD45G), GADD45G (gene 10912)
Briefly: LTEA_HepaRG_GADD45G: Life Technologies and Expression Analysis (LTEA) Assay for growth arrest and DNA damage 45 (GADD45G) using HepaRG (AID 2283499). The gist of the method: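 HepaRG, 48 h exposure, top 100 uM, half-log 8-point series, 0.5% DMSO vehicle, duplicates. Readout: GADD45G transcript by qRT-PCR (Fluidigm array), housekeeping-normalised (ACTB/GAPDH/POLR2A). Bidirectional curve fit vs DMSO baseline.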

Read-out in assay [12]: Glutamate-cysteine ligase regulatory (GCLM), GCLM (gene 2730)
As to the kind of experiment: LTEA_HepaRG_GCLM: Life Technologies and Expression Analysis (LTEA) Assay for Glutamate-cysteine ligase regulatory (GCLM) using HepaRG (AID 2283500). In a few lines: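 In this multiplexed HepaRG gene-expression assay, GCLM mRNA change after 48 h treatment (8 concentrations, max 100 uM) was scored against DMSO by bidirectional curve fitting.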

Read-out in assay [13]: Glutathione S-transferase M3 (GSTM3), GSTM3 (gene 2947)
Briefly: LTEA_HepaRG_GSTM3: Life Technologies and Expression Analysis (LTEA) Assay for Glutathione S-transferase M3 (GSTM3) using HepaRG (AID 2283501). In a few lines: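 qRT-PCR read-out of GSTM3 transcript, normalized to three housekeeping genes, from human HepaRG cells after 48 h chemical exposure. Eight-point half-log series, top 100 uM, 0.5% DMSO vehicle; gain or loss fitted relative to DMSO baseline.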

Read-out in assay [14]: Heat shock 70 kDa protein 1 (HSPA1A), gene 3303
As to the kind of experiment: LTEA_HepaRG_HSPA1A: Life Technologies and Expression Analysis (LTEA) Assay for Heat shock 70 kDa protein 1 (HSPA1A) using HepaRG (AID 2283502). In a few lines:
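An oxidative-stress marker readout: HepaRG cells treated 48 h in duplicate with an eight-point series (highest 100 uM) had HSPA1A mRNA quantified by TaqMan qRT-PCR. Activity was fitted in both directions using 0.5% DMSO as baseline.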

Read-out in assay [15]: Hypoxia-inducible factor 1-alpha (Homo sapiens) (UniProt Q16665)
As to the kind of experiment: LTEA_HepaRG_HIF1A: Life Technologies and Expression Analysis (LTEA) Assay for Hypoxia-inducible factor 1 (HIF1A) Trancription factor using HepaRG (AID 2283503).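 Note: HIF1A transcript by TaqMan qRT-PCR normalized to ACTB GAPDH and POLR2A.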 In a few lines:
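Gain- or loss-of-signal HIF1A mRNA changes are fitted against a DMSO baseline. HepaRG cultures receive eight concentrations, highest 100 uM, for 48 h in serum-free induction medium with 0.5% DMSO.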

Read-out in assay [16]: Cytochrome P450 3A7 (Homo sapiens) (UniProt P24462)
Briefly: LTEA_HepaRG_CYP3A7: Life Technologies and Expression Analysis (LTEA) Assay for CYP3A7 using HepaRG (AID 2283492). In a few lines:
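CYP3A7 transcript levels were read by TaqMan qRT-PCR on Fluidigm arrays after 48 h chemical exposure of human HepaRG cells, with housekeeping-gene normalisation. Eight half-log concentrations up to 100 uM in 0.5% DMSO were tested in duplicate.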

Sequence of Hypoxia-inducible factor 1-alpha (Homo sapiens) (Q16665 whole entry, looked up): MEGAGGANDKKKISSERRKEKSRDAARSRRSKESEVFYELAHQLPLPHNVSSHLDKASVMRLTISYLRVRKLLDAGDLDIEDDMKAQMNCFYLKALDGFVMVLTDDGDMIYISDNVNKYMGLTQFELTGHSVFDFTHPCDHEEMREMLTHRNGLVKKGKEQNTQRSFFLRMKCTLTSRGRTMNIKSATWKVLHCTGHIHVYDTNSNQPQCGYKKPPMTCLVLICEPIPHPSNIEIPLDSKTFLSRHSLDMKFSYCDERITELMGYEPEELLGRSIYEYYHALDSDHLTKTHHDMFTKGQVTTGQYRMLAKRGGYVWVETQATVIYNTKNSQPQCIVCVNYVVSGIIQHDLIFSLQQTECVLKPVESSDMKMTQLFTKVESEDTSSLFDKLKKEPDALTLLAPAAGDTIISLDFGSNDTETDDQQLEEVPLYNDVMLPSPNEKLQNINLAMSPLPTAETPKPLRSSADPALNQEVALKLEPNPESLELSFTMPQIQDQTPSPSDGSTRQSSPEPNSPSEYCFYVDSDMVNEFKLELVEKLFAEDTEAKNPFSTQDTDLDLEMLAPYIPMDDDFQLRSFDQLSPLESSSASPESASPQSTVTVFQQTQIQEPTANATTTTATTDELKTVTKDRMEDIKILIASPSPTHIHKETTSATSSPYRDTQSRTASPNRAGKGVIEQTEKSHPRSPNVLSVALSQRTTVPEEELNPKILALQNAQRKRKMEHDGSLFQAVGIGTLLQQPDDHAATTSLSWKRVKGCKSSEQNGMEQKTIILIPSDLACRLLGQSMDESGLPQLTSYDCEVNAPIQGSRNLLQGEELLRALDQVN
Sequence of Cytochrome P450 3A4 (Homo sapiens) (P08684 whole entry, looked up): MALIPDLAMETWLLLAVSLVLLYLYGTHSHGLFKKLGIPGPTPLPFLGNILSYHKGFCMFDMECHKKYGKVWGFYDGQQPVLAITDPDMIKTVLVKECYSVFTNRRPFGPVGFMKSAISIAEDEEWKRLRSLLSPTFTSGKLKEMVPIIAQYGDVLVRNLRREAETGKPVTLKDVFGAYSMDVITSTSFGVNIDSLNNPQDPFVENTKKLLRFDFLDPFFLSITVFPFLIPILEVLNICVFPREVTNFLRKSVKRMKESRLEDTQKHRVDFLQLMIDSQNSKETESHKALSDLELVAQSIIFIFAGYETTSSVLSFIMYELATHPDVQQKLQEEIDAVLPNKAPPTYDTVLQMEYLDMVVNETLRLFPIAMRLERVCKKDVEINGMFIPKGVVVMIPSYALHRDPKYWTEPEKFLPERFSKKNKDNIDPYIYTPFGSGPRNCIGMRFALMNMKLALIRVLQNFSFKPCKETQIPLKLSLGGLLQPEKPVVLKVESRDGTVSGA
Sequence of Cytochrome P450 3A7 (Homo sapiens) (P24462 whole entry, looked up): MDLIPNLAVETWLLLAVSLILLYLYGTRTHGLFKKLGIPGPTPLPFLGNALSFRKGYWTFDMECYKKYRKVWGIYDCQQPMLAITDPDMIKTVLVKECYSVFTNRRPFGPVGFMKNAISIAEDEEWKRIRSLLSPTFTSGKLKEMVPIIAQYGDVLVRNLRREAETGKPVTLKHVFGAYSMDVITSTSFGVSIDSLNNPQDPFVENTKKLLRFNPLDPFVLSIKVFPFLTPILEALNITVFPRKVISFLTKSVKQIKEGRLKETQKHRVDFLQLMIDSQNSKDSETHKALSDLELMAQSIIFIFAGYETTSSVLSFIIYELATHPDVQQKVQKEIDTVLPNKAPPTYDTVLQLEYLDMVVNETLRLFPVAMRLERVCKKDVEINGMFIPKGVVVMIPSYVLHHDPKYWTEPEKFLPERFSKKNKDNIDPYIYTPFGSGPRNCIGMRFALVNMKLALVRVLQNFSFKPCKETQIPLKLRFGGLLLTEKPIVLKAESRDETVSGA

Turning to `CN(C)c1ccccc1`, the compound was called inactive (in the assay with CYP2C9 (gene 1559); with CYP2E1 (gene 1571); with CYP4A11 (gene 1579); in [1]; in [2]; in assay [3]). The outcome (in assay [4]; in assay [5]; with CYP3A5 (gene 1577); in assay [6]; in [7]; in assay [8]) was inactive. In addition, the compound was called inactive in assay [9], in [10], in assay [11], in [12], in [13] and in assay [14]. Moreover, in assay [15], the compound was called inactive.

Take `Brc1ccc(Oc2ccccc2)cc1`: the result (with CYP2C9 (gene 1559); with CYP2E1 (gene 1571); in the assay with CYP4A11 (gene 1579); in [1]; in assay [2]; in assay [3]) was inactive. In addition, the outcome (in assay [4]; in assay [5]; with CYP3A5 (gene 1577); in assay [6]; in assay [7]; in assay [8]) was inactive. In addition, the compound was classed as inactive in assay [9], in [10], in [11], in assay [12] and in [14].

For `O=C1CCCO1`, the compound was classed as inactive (with CYP2C9 (gene 1559); in the assay with CYP2E1 (gene 1571); in assay [1]; in assay [2]; in [3]; in assay [4]). For the same compound, the call in assay [5], in assay [16], in [6], in assay [7], in assay [8] and in [11] was inactive. Besides, the outcome in assay [12], in assay [14] and in assay [15] was inactive. Besides, the half-maximal activity concentration (AC50) is 0.0449 µM (active) with CYP4A11 (gene 1579), 9.92 µM (active) in the assay with CYP3A5 (gene 1577), 50 µM (active) in [9] and 9.92 µM (active) in assay [10].

On to `Cc1ccc([N+](=O)[O-])cc1`, for which the result (in the assay with CYP2C9 (gene 1559); in assay [2]; in assay [3]; in assay [4]; in [5]; with CYP3A5 (gene 1577)) was inactive. The compound was classed as inactive in assay [7], in assay [9], in assay [10], in [11], in assay [12] and in [13]. Further, the compound was classed as inactive in assay [14] and in [15]. Moreover, the AC50 was 20.2 µM (active) with CYP2E1 (gene 1571); 1.58 µM (active) in the assay with CYP4A11 (gene 1579); 1.39 µM (active) in assay [1]; 10 µM (active) in assay [6]; 17.3 µM (active) in assay [8].

As usually defined, the AC50 is the concentration at which the activity in the assay is half-maximal.
